Reference: PubChem BioAssay (EPA / NIEHS)
Activity calls are given as the source filed them. How the source made its calls: active means hit-call score of the fitted dose curve at least 0.9, where 1 is the maximum; inactive means score below 0.9.

Columns and labels:
[1] = read-out: Fatty acid synthase (Homo sapiens) (UniProt P49327); test: LTEA_HepaRG_FASN: Life Technologies and Expression Analysis (LTEA) Assay for Fatty Acid Synthase (FASN) using HepaRG (AID 2283448); conditions: mRNA level, 48 h; actives raise or lower the signal
Procedure, shortened: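 Differentiated human HepaRG cells were exposed for 48 h in serum-free induction medium to eight half-log concentrations up to 100 uM in 0.5% DMSO, in duplicate. FASN mRNA was quantified by TaqMan qRT-PCR, normalized to ACTB/GAPDH/POLR2A, and fitted bidirectionally against DMSO.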

[2] = read-out: Cyclin D2 (CCND2), CCND2 (gene 894); test: LTEA_HepaRG_CCND2: Life Technologies and Expression Analysis (LTEA) Assay for Cyclin D2 (CCND2) using HepaRG (AID 2283449); conditions: mRNA level, 48 h; actives raise or lower the signal
Procedure, shortened: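 Read-out is CCND2 mRNA level measured by qRT-PCR in human HepaRG liver cells and normalised to three housekeeping genes. Chemicals were applied for 48 h at up to 100 uM, with gain or loss fitted relative to 0.5% DMSO.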

[3] = read-out: Cyclin Dependent Kinase Inhibitor 1A (CDKN1A), CDKN1A (gene 1026); test: LTEA_HepaRG_CDKN1A: Life Technologies and Expression Analysis (LTEA) Assay for Cyclin Dependent Kinase Inhibitor 1A (CDKN1A) using HepaRG (AID 2283450); conditions: mRNA level, 48 h; actives raise or lower the signal
Procedure, shortened: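 Gain or loss of CDKN1A transcript is scored by bidirectional fitting against 0.5% DMSO vehicle. Human HepaRG cultures receive chemicals for 48 h across an 8-point series peaking at 100 uM; expression comes from qRT-PCR.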

[4] = read-out: Cyclin D1 (CCND1), CCND1 (gene 595); test: LTEA_HepaRG_CCND1: Life Technologies and Expression Analysis (LTEA) Assay for Cyclin D1 (CCND1) using HepaRG (AID 2283451); conditions: mRNA level, 48 h; actives raise or lower the signal
Procedure, shortened: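 Expression change is measured by qRT-PCR in HepaRG cells after 48 h treatment across eight concentrations topping at 100 uM, with duplicate wells and DMSO (0.5%) serving as baseline for bidirectional fitting.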

[5] = read-out: catalase (CAT), CAT (gene 847); test: LTEA_HepaRG_CAT: Life Technologies and Expression Analysis (LTEA) Assay for catalase (CAT) using HepaRG (AID 2283452); conditions: mRNA level, 48 h; actives raise or lower the signal
Procedure, shortened: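 Expression of CAT was quantified by TaqMan qRT-PCR with ACTB/GAPDH/POLR2A normalization after 48 h chemical exposure of HepaRG. Eight-point half-log series, top 100 uM, in 0.5% DMSO; gain or loss fitted against vehicle.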

[6] = read-out: flavin-containing dimethylaniline monooxygenases 3 (FMO3), FMO3 (gene 2328); test: LTEA_HepaRG_FMO3: Life Technologies and Expression Analysis (LTEA) Assay for flavin-containing dimethylaniline monooxygenases 3 (FMO3) using HepaRG (AID 2283453); conditions: mRNA level, 48 h; actives raise or lower the signal;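 on AC50: FMO3 transcript by TaqMan qRT-PCR normalized to ACTB GAPDH and POLR2A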
Procedure, shortened: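 HepaRG, 48 h exposure, 8-pt half-log series from 100 uM, 0.5% DMSO vehicle, duplicates; FMO3 transcript by Fluidigm TaqMan qRT-PCR, housekeeping-normalized; gain/loss fit vs DMSO.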

[7] = read-out: Cytochrome P450 (CYP1A1), CYP1A1 (gene 1543); test: LTEA_HepaRG_CYP1A1: Life Technologies and Expression Analysis (LTEA) Assay for Cytochrome P450 (CYP1A1) using HepaRG (AID 2283454); conditions: mRNA level, 48 h; actives raise or lower the signal
Procedure, shortened: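 Using HepaRG cultures with 0.5% DMSO as vehicle, eight-concentration exposures (max 100 uM) lasted 48 h. Transcript levels were measured by TaqMan qRT-PCR and normalized to ACTB, GAPDH and POLR2A.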

[8] = read-out: CFLAR gene, CFLAR (gene 8837); test: LTEA_HepaRG_CFLAR: Life Technologies and Expression Analysis (LTEA) Assay for CFLAR gene using HepaRG (AID 2283455); conditions: mRNA level, 48 h; actives raise or lower the signal
Procedure, shortened: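 HepaRG, 48 h exposure, 8-pt conc-response (100 uM top, half-log), 0.5% DMSO vehicle, duplicates. CFLAR expression by qRT-PCR; ACTB/GAPDH/POLR2A normalization; gain or loss fit vs DMSO baseline.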

[9] = read-out: Forkhead box O1 (FOXO1), FOXO1 (gene 2308); test: LTEA_HepaRG_FOXO1: Life Technologies and Expression Analysis (LTEA) Assay for Forkhead box O1 (FOXO1) using HepaRG (AID 2283456); conditions: mRNA level, 48 h; actives raise or lower the signal
Procedure, shortened: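 Readout is FOXO1 transcript level by multiplexed qRT-PCR against three housekeeping genes, curve-fitted in both directions relative to 0.5% DMSO vehicle. Human HepaRG cultures received chemicals for 48 h, up to 100 uM in half-log steps.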

[10] = read-out: growth arrest and DNA damage 45 (GADD45A), GADD45A (gene 1647); test: LTEA_HepaRG_GADD45A: Life Technologies and Expression Analysis (LTEA) Assay for growth arrest and DNA damage 45 (GADD45A) using HepaRG (AID 2283458); conditions: mRNA level, 48 h; actives raise or lower the signal
Procedure, shortened: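 Differentiated HepaRG cells were exposed in duplicate for 48 h in serum-free induction medium to 8-point half-log concentrations up to 100 uM in 0.5% DMSO. GADD45A mRNA was measured by TaqMan qRT-PCR, normalized to ACTB, GAPDH and POLR2A, with bidirectional fitting versus DMSO.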

[11] = read-out: Forkhead box O3 (FOXO3), FOXO3 (gene 2309); test: LTEA_HepaRG_FOXO3: Life Technologies and Expression Analysis (LTEA) Assay for Forkhead box O3 (FOXO3) using HepaRG (AID 2283459); conditions: mRNA level, 48 h; actives raise or lower the signal
Procedure, shortened: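 HepaRG, 48 h post-dose; 8 conc., half-log from 100 uM, 0.5% DMSO, duplicates; serum-free induction medium. Readout: FOXO3 mRNA, TaqMan qRT-PCR, housekeeping-normalized. Bidirectional curve fit vs DMSO baseline.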

[12] = read-out: ABC Transporter (ABCB1), ABCB1 (gene 5243); test: LTEA_HepaRG_ABCB1: Life Technologies and Expression Analysis (LTEA) Assay for ABC Transporter (ABCB1) using HepaRG (AID 2283460); conditions: mRNA level, 48 h; actives raise or lower the signal
Procedure, shortened: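 Expression of ABCB1 was quantified by qRT-PCR against three housekeeping genes after human HepaRG cultures received test chemicals for 48 hours. Concentrations spanned eight half-log steps topping at 100 uM in 0.5% DMSO; gain or loss of signal was fitted relative to vehicle.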

[13] = read-out: growth arrest and DNA damage 45 (GADD45B), GADD45B (gene 4616); test: LTEA_HepaRG_GADD45B: Life Technologies and Expression Analysis (LTEA) Assay for growth arrest and DNA damage 45 (GADD45B) using HepaRG (AID 2283461); conditions: mRNA level, 48 h; actives raise or lower the signal
Procedure, shortened: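 Human HepaRG monolayers receive chemicals for 48 h at eight half-log concentrations, highest 100 uM, in 0.5% DMSO. Expression is measured by TaqMan qRT-PCR and normalized to ACTB, GAPDH and POLR2A.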

[14] = read-out: ABC Transporter (ABCC3), ABCC3 (gene 8714); test: LTEA_HepaRG_ABCC3: Life Technologies and Expression Analysis (LTEA) Assay for ABC Transporter (ABCC3) using HepaRG (AID 2283462); conditions: mRNA level, 48 h; actives raise or lower the signal
Procedure, shortened: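 Transcriptional change of ABCC3 in HepaRG after 48 h treatment, determined by qRT-PCR normalized to endogenous controls. Concentrations spanned eight half-log steps to 100 uM in 0.5% DMSO.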

[15] = read-out: ABC Transporter (ABCB11), ABCB11 (gene 8647); test: LTEA_HepaRG_ABCB11: Life Technologies and Expression Analysis (LTEA) Assay for ABC Transporter (ABCB11) using HepaRG (AID 2283463); conditions: mRNA level, 48 h; actives raise or lower the signal
Procedure, shortened: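 ABCB11 transcript levels are read by Fluidigm TaqMan qRT-PCR after 48 h chemical treatment of human HepaRG cells. Concentrations span 100 uM downward in half-log steps with 0.5% DMSO; gain or loss is fitted against DMSO controls.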

[16] = read-out: Broad substrate specificity ATP-binding cassette transporter ABCG2 (Homo sapiens) (UniProt Q9UNQ0); test: LTEA_HepaRG_ABCG2: Life Technologies and Expression Analysis (LTEA) Assay for ABC Transporter (ABCG2) using HepaRG (AID 2283465); conditions: mRNA level, 48 h; actives raise or lower the signal
Procedure, shortened: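 Read-out is ABCG2 mRNA induction or loss quantified by qRT-PCR after 48 h chemical treatment of human HepaRG cells, normalized to three housekeeping genes. Concentrations reached 100 uM top in half-log steps; fitting was bidirectional against 0.5% DMSO.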

[17] = read-out: ATP-citrate lyase (ACLY), ACLY (gene 47); test: LTEA_HepaRG_ACLY: Life Technologies and Expression Analysis (LTEA) Assay for ATP-citrate lyase (ACLY) using HepaRG (AID 2283466); conditions: mRNA level, 48 h; actives raise or lower the signal
Procedure, shortened: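 HepaRG, 48 h exposure, 8-pt half-log dilutions (top 100 uM), 0.5% DMSO. Readout: ACLY mRNA, TaqMan qRT-PCR, housekeeping-normalized (ACTB/GAPDH/POLR2A). Bidirectional curve fit vs DMSO.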

[18] = read-out: ABC Transporter (ABCC2), ABCC2 (gene 1244); test: LTEA_HepaRG_ABCC2: Life Technologies and Expression Analysis (LTEA) Assay for ABC Transporter (ABCC2) using HepaRG (AID 2283464); conditions: mRNA level, 48 h; actives raise or lower the signal
Procedure, shortened: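 After plating and 48 h culture, HepaRG medium is replaced with serum-free induction medium and chemicals are added (8 concentrations, max 100 uM, 0.5% DMSO) for 48 h. Total RNA then undergoes qRT-PCR for ABCC2 with housekeeping normalization.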

[19] = read-out: Peroxisomal acyl-coenzyme A oxidase 1 (ACOX1) gene, ACOX1 (gene 51); test: LTEA_HepaRG_ACOX1: Life Technologies and Expression Analysis (LTEA) Assay for Peroxisomal acyl-coenzyme A oxidase 1 (ACOX1) gene using HepaRG (AID 2283467); conditions: mRNA level, 48 h; actives raise or lower the signal
Procedure, shortened: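 Measured by qRT-PCR against three housekeeping genes: ACOX1 transcript change in human HepaRG cells after 48 h dosing. Concentrations ran up to 100 uM in half-log steps. Curves were fitted bidirectionally relative to 0.5% DMSO.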

[20] = CEETOX_H295R_TESTO: CeeTox H295R High-throughput Steroidogenesis Assay for Testosterone (TESTO) (AID 2283457); conditions: actives raise or lower the signal
Procedure, shortened: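 Steroidogenesis in H295R cells following OECD 456 with minor changes; 48 h exposure. Medium testosterone by HPLC-MS/MS, DMSO as baseline, with MTT viability run in parallel.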

Measured: AC50

Chain of Broad substrate specificity ATP-binding cassette transporter ABCG2 (Homo sapiens) (Q9UNQ0 whole entry, looked up): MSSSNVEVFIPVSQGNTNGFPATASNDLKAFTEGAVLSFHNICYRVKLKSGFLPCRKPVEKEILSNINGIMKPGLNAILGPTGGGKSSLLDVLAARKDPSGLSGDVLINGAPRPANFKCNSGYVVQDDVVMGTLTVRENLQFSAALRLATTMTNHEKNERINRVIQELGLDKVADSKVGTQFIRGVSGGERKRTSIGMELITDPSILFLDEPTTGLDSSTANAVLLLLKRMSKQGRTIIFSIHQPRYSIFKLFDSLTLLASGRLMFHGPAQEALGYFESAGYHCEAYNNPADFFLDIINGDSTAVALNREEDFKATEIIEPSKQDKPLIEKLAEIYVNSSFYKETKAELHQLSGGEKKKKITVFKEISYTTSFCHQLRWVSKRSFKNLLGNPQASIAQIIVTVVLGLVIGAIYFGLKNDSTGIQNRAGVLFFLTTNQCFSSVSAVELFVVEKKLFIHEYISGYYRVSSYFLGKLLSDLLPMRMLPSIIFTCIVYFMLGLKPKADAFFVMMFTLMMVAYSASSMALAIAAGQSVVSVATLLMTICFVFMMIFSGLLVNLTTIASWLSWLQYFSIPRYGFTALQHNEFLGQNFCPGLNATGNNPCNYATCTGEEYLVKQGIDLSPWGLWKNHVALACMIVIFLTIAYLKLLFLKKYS
Chain of Fatty acid synthase (Homo sapiens) (P49327 whole entry, looked up): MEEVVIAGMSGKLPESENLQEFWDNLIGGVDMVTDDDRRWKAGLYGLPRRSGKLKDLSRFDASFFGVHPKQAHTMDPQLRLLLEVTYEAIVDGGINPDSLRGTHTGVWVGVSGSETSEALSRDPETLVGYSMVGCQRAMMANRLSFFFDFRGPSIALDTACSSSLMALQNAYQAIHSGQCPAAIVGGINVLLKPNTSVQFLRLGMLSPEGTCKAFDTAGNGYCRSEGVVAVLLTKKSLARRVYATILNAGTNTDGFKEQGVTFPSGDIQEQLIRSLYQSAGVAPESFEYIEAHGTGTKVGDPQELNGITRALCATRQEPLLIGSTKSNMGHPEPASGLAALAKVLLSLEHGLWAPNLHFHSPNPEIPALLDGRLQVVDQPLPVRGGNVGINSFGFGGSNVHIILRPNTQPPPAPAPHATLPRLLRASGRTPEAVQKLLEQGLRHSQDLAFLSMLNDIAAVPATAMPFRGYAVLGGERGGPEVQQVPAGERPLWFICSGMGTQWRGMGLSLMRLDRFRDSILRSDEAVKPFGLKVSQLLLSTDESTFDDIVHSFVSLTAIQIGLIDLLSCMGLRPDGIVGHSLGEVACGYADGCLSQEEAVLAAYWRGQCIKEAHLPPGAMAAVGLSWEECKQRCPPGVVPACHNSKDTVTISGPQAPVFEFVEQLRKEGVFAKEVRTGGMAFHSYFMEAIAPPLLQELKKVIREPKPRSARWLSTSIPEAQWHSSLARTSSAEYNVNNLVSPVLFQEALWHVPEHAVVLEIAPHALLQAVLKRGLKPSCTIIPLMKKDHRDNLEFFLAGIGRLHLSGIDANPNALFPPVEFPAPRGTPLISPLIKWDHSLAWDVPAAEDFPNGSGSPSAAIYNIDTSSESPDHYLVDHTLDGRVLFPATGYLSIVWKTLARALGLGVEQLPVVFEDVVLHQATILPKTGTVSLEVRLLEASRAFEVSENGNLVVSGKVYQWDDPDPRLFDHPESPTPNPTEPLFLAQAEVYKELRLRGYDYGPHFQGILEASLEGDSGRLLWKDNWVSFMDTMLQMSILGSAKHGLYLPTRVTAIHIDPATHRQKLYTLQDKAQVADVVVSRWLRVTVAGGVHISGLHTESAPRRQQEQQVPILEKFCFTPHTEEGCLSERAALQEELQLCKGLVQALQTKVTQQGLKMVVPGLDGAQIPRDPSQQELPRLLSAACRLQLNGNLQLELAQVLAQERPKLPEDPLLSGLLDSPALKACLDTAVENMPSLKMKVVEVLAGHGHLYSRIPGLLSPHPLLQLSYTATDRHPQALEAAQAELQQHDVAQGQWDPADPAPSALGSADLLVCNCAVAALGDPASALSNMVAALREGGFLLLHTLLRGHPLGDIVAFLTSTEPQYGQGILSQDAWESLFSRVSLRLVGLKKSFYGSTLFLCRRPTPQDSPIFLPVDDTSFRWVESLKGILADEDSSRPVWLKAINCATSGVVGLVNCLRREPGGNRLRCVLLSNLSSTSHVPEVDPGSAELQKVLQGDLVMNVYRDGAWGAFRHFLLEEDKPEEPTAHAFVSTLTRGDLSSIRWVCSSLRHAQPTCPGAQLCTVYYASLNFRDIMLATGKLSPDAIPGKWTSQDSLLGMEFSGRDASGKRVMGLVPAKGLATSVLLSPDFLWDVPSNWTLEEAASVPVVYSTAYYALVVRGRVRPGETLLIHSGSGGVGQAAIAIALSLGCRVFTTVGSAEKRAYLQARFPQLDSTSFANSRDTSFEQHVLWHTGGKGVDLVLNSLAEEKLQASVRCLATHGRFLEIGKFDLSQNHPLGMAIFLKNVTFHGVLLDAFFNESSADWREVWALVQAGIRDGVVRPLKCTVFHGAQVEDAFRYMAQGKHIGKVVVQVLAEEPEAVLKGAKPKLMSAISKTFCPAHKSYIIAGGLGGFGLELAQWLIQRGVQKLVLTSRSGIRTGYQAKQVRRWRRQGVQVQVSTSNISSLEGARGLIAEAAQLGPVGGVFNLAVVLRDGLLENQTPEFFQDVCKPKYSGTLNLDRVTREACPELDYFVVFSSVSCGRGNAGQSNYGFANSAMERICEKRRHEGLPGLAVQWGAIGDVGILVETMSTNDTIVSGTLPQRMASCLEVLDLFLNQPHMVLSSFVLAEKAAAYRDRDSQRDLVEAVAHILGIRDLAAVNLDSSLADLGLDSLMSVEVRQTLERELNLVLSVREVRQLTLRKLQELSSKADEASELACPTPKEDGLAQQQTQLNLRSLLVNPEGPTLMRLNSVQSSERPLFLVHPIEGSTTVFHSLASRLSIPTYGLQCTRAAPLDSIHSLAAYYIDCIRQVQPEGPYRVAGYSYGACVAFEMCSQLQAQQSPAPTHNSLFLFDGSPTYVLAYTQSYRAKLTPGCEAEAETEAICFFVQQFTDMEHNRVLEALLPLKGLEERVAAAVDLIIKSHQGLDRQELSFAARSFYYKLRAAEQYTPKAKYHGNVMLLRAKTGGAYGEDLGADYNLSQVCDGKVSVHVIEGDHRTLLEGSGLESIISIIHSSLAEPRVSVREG

CC(C)(C)CC(C)(C)c1ccc(O)c(-n2nc3ccccc3n2)c1
active: [1] 50 µM | [6] 77.6 µM | [7] 41 µM | [12] 50 µM | [16] 30.6 µM
not listed: [18] | [19] | [20]
inactive: all other assays above

COC(=O)CCCCC(=O)OC
not listed: [2] | [20]
inactive: all other assays above

Nc1cccc2c(N)cccc12
active: [1] 18.3 µM | [7] 9 µM | [11] 22.4 µM | [15] 50 µM
not listed: [2] | [18] | [19]
inactive: all other assays above

CCCCOCCO
active: [7] 50 µM
not listed: [18] | [19] | [20]
inactive: all other assays above

CC(C)CCCCCCOC(=O)CCCCC(=O)OCCCCCCC(C)C
active: [7] 50 µM
not listed: [18] | [20]
inactive: all other assays above

Oc1cccc(O)c1
not listed: [2] | [18] | [20]
inactive: all other assays above
